# Measurements: PubChem BioAssay AID588651 (The Scripps Research Institute Molecular Screening Center, 2011)
# The source made the active and inactive calls. Cut-off read from the data, not from the text of the source: active = inhibition above about 65%; inactive = the rest.
# System: Antitargets
# Assay: Fam108b inhibitors and proteome off-target selectivity – biochemical, gel-based ABPP, recombinant soluble Fam108b, HTS hits, complex proteome, late-stage follow-up (AID 588651);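 note: Fam108b spiked into mouse brain membrane proteome; tested at 20 µM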
# Conditions: FP-rhodamine labeling in proteome
row,SMILES,outcome
1,COc1cc2cc(C(=O)NN=Cc3ccccc3Cl)[nH]c2cc1OC,inactive
2,Cc1cc(Nc2ccc(Cl)cc2)nc(NCc2ccccc2)n1,inactive
3,Brc1ccc(-c2csc(Nc3nc(-c4ccc(Br)cc4)cs3)n2)cc1,inactive
4,O=C(CCCSc1ccccc1)Nc1nc(-c2ccco2)c(-c2ccco2)s1,inactive
5,O=S(=O)(c1cc(O)ccc1O)c1cccc2c(S(=O)(=O)c3cc(O)ccc3O)cccc12,inactive
6,O=C(Nc1cccc(-c2csc(Nc3ccc(Cl)cc3)n2)c1)c1cc([N+](=O)[O-])cc(C(F)(F)F)c1,inactive
7,Oc1oc(-c2ccccc2Br)nc1C=Nc1ccccn1,active
8,O=C(Nc1ccc(-c2csc(Nc3ccccc3)n2)cc1)c1cc([N+](=O)[O-])cc(C(F)(F)F)c1,inactive
9,COc1ccc(/C=C2\SC(=S)N(CC(=O)OCC(=O)Nc3cc(Cl)cc(Cl)c3)C2=O)cc1,inactive
10,Cc1ccc(-c2csc3nc(C(C)C)oc(=O)c23)c(C)c1,inactive
11,Clc1ccccc1C(c1ccccc1)(c1ccccc1)n1ccnc1,inactive
12,Cc1ccnc(N=Cc2nc(-c3ccccc3Br)oc2O)c1,inactive
13,O=C1C(Cl)=C(N2CCC(C(=O)O)CC2)C(=O)c2ccccc21,inactive
14,CC1(C)CC(=O)C2=C(C1)c1c(ccc3ccccc13)NC2c1cc([N+](=O)[O-])cc([N+](=O)[O-])c1O (stereo unspecified),inactive
15,COc1ccc(S(=O)(=O)/N=C2\C=C(Nc3ccc(O)cc3)C(=O)c3ccccc32)cc1,inactive
16,O=C(O)C1Nc2ccc(Br)cc2C2C=CCC12 (stereo unspecified),inactive
